Source: PubChem
Pf growth 96h: P. falciparum growth inhibition at 96 hours; P. falciparum luciferase reporter growth, 96 h; Potency, µM (titrated, usually from 28.7 µM), for inactives: at the top dose activity change, negative = inhibition, usual class: inhibitors; actives 6.9% (n = 320,000); AID 504834; note: % is set by controls: 0 for no effect and ±100 for the full control effect
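Luminescence readout: decreased luciferase signal marks inhibited growth of reporter-expressing P. falciparum in infected red cells (2% hematocrit, 0.05% parasitemia final), exposed to compound two generations (96 h, 37 C, 5% CO2).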
Pf growth 48h: P. falciparum growth inhibition at 48 hours (one generation); actives 5.9% (n = 310,000); P. falciparum luciferase growth in erythrocytes, 48 h; AID 504832; Potency, µM (top dose mostly 28.7 µM), for inactives: at the highest dose activity change, negative = inhibition, actives largely listed as inhibitors; note: % is set by controls: 0 for no effect and ±100 for the full control effect
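Luminescence readout; reporter = integrated firefly luciferase in P. falciparum. RBC culture at 2% hematocrit, 0.1% parasitemia final, 37 C/5% CO2; decreased signal taken as growth inhibition.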
SARS PLpro yeast: blocks SARS-CoV papain-like protease in a yeast assay; S. cerevisiae expressing SARS-CoV PLpro, growth rescue; Potency, µM (top dose mostly 32.9 µM), without a hit: at the highest dose activity, positive = growth rescue, most hits filed as activators; actives 0.19% (n = 330,000); AID 485353; calls by dose curve; note: 0% is about no effect; nearly all actives have a fitted effect of over 55% in size
Sm TGR inh: S. mansoni TGR enzyme inhibition; actives 3% (n = 360,000); purified TGR, DTNB reduction, TNB absorbance 405 nm; AID 485364; Q962Y6; Potency, µM (titrated, usually from 114 µM), for the others: top-dose activity change, negative = inhibition, usual class: inhibitors; note: % is set by controls: 0 for no effect and ±100 for the full control effect; nearly all actives have a fitted effect of over 60% in size
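TGR 20 nM + NADPH 100 uM (dispensed conc.), cpd preinc 15 min RT; start with NADPH (500 uM addition) then DTNB (15 mM addition). Kinetic TNB absorbance, 405 nm filter. Four-parameter Hill fit across titration.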
An asterisk follows results filed as active; ? = inconclusive; . = not tested or not shown; [ ] = remark or other dose. Sampled rows, rich in hits. Any-hit rate of the full collection: about 12%. Unless noted, calls come from the whole dose curve; as a rule, active = well fitted curve in the direction sought with a large enough effect; inconclusive = small, poorly fitted or top-dose-only effect, or another doubt; inactive = no such curve, though single readings can be large; an effect the other way counts as inactive or inconclusive. Potency is the fitted concentration of half-maximal effect.

SMILES	Pf growth 96h	Pf growth 48h	SARS PLpro yeast	Sm TGR inh
COc1ccc(CCNC(=O)CN(C)S(=O)(=O)c2cccs2)cc1OC	?	-2%	2%	-3%
CCOc1ccc(-c2nc(CSCC(=O)N3CCN(C(=O)c4ccco4)CC3)c(C)o2)cc1	?	.	4%	89µM*
C[C@@H]1CCC[C@H](C)N1	0%[12.8 µM]	11%[12.8 µM]	.	.
CCN(CC)Cc1c(O)ccc2c(=O)c(-c3ccc(Cl)cc3)coc12	0%	?	1%	2%
CCOC(=O)C1=C(CN2CCN(C(=O)c3ccco3)CC2)NC(=O)NC1c1ccc(C)cc1 (centres undefined)	?	13µM*	7%	-35%
COc1ccc(Cc2noc(CN(C)CCN3CCc4ccccc4C3)n2)cc1OC	7.4µM*	-70%	-1%	?
CC(=O)c1ccc(N2CCN(CC(=O)Nc3ccccc3C(=O)NC3CC3)CC2)c(F)c1	?	?	1%	-32%
COc1ccc(Cl)cc1NC(=O)NCc1ccccn1	94%	-5%	-7%	2%
Nc1c(Cl)ncnc1N/N=C/c1ccnc2ccccc12	65%	75%	-8%	-24%
COc1cc2c(cc1OC)CN(c1nc(CN3CCCC3)nc3sc(C)c(C)c13)CC2	?	?	-3%	-10%
O=C(C1=C[C@@H](c2coc3ccccc3c2=O)C[C@@H](OCc2ccc(CO)cc2)O1)N1CCN(Cc2ccccc2)CC1	?	?	-3%	-2%
CCOC(=O)C1=C(CN2CCN(C(=O)OCC)CC2)NC(=O)NC1c1ccc2c(c1)OCO2 (centres undefined)	24%	?	1%	22%
O=C(c1nn2c(C(F)(F)F)cc(-c3cccs3)nc2c1Cl)N1CCCc2ccccc21	10µM*	28%	-2%	-17%
CCOC(=O)c1ccc(N2CCCCC2)c(NS(=O)(=O)c2ccc(C)cc2)c1	1µM*	2.3µM*	-2%	-3%
CC(=O)c1ccc(OC(=O)N(c2ccccc2)c2ccccc2)cc1	-28%	.	-1%	-3%
Cc1ccccc1N=C(NOCc1ccc(Cl)cc1Cl)c1nonc1N	12µM*	.	-21%	4%
CN1C[C@@H]2C[C@H]1CN2c1cc2c(cc1F)c(=O)c(C(=O)O)cn2C1CC1	0.85µM*	5.4µM*	.	.
Cn1c2ccccc2c(=O)c2c(=O)n(Cc3ccccc3)c(-c3ccc(F)cc3)nc21	5.2µM*	?	0%	26%
COC(=O)c1ccccc1NC(=O)Cn1cnc2sc(C)c(S(=O)(=O)N3CCC(C)CC3)c2c1=O	.	.	.	0%
COC(=O)c1ccc(NC(=O)COC(=O)c2nc3nccc(C)n3n2)cc1	?	9%	-1%	3%
COc1ccc(NC(=O)N(C)C[C@H]2Oc3c(NS(=O)(=O)c4cccs4)cccc3C(=O)N([C@@H](C)CO)C[C@@H]2C)cc1	.	.	-1%	.
COc1ccc(C(=O)N2CCN(c3nc4cc(C)ccc4cc3C#N)CC2)c(OC)c1	-3%	2.1µM*	-4%	4%
CC(C)(C)OC(=O)NCCCC[C@H](NC(=O)c1[nH]cnc1C(=O)Nc1ccccc1)C(=O)OC(C)(C)C	5.2µM*	4.7µM*	2%	-2%
CCO[C@@H]1OC(C(=O)N2CCOCC2)=C[C@H](C2CCCCC2)[C@H]1CCCO	3%	-8%	-2%	-6%
COCC(C)n1c(C)cc(C(=O)COc2ccc(S(=O)(=O)N3CCOCC3)cc2Cl)c1C (centres undefined)	.	13µM*	0%	0%
SMILES	Pf growth 96h	Pf growth 48h	SARS PLpro yeast	Sm TGR inh
Cc1cc(-c2ccco2)n(CC(=O)O)n1	6.6µM*	25%	9%	-4%
COc1cc(/C=N/NC(=S)NC2CC3CCC2C3)ccc1O (centres undefined)	?	0%	2%	-21%
COc1cc(/C=N/N=C(N)N)ccc1OCc1ccc(Cl)cc1	-3%	?	-1%	.
C=CCn1c(-c2ccc([N+](=O)[O-])cc2)n[nH]c1=S	2.3µM*	2%	9%	-8%
COc1cccc(NC2c3ccccc3C(=O)N2Cc2ccco2)c1 (centres undefined)	?	.	-3%	40µM*
Cc1nc(NC2=NCN(CCc3ccccc3)CN2)nc2ccccc12	.	?	0%	0%
COc1ccc(C2C=C(c3ccc(C)c(C)c3)Nc3ncnn32)c(OC)c1OC (centres undefined)	9.3µM*	.	2%	0%
CCN(CC)CCn1c(NCc2nc3ccccc3n2Cc2ccccc2)nc2ccccc21	3.7µM*	.	-5%	-2%
Cc1cc(Br)ccc1SCC(=O)OCC(=O)Nc1ccc2[nH]c(=O)[nH]c2c1	23%	0%	-4%	-21%
CC(C)CC(c1nnnn1Cc1ccco1)N1CCN(c2cccc(Cl)c2)CC1 (centres undefined)	498%	?	-5%	-28%
CCC(CC)C(=O)N1CC(=O)Nc2ccc(F)cc2C1c1ccccc1 (centres undefined)	15%	0%	8%	10%
C=C(C)C1CC=C(C)/C(=N/NC(=S)Nc2ccccc2)C1 (centres undefined)	54%	10%	10µM*	-10%
OCCC1CN(Cc2ccccc2O)CCN1CCCc1ccccc1 (centres undefined)	-10%	6.6µM*	?	-13%
Cc1cc(NC(=O)CCS(=O)(=O)c2nc(-c3ccccc3)cc(C(F)(F)F)n2)no1	-18%	0%	-10%	32µM*
c1ccc(-c2nnc(CN3CCCc4ccccc43)o2)cc1	.	?	-4%	40µM*
Cc1cc(C)cc(N(C(=O)CNC(=O)c2ccco2)C(C(=O)NC2CCCCC2)c2ccncc2)c1 (centres undefined)	0%	?	2%	7%
Cc1ccc(C)c(S(=O)(=O)N2CCN(C(=O)/C=C/c3ccco3)CC2)c1	-91%	?	1%	4µM*
COCCNC(=O)CN(C(=O)Cn1nnc2ccccc21)c1ccccc1C	13%	11%	0%	.
O=C(Cn1nc(C(F)F)cc1C1CC1)NCCC1=CCCCC1	3.3µM*	-27%	0%	-22%
O=c1cc(O)c2ccc(O)cc2o1	0%	0%	2%	0%
CCOC(=O)c1c(CN(CC)CC)oc2ccc(OC)cc12	15µM*	?	-11%	-7%
CCc1ccc(NC(=O)c2cc(S(=O)(=O)N3CCCCCC3)ccc2F)cc1	.	.	.	6%
COc1ccc(C(=O)NNC(=O)c2ccc3ccccc3n2)cc1	-8%	-29%	0%	1%
COc1ccc(OC)c(Nc2nc3ccccc3n3c(C)nnc23)c1	.	.	.	8%
COc1ccc([C@H]2CC(=O)C=C(c3ccc(Cl)c(Cl)c3)C2)cc1	52%	-4%	-1%	-9%
SMILES	Pf growth 96h	Pf growth 48h	SARS PLpro yeast	Sm TGR inh
CC1(OC(=O)C2CCCC2)C(=O)C=C2C=C(c3ccsc3)N(CCc3ccccn3)C=C2C1=O (centres undefined)	?	?	0%	-6%
CC(Cc1ccccn1)NC(=O)CCc1nnc(C2CCCCC2)o1 (centres undefined)	13µM*	0%	0%	-2%
COc1ccc(-c2cn3cccnc3n2)cc1NC(=O)C(C)Oc1ccccc1 (centres undefined)	8%	13µM*	?	-9%
Cn1c(=O)c(=O)n(C)c2cc(NC(=O)c3cccc(F)c3)c(Cl)cc21	.	.	.	-2%
COc1ccccc1NC(=O)CSc1ccc(-c2cccs2)nn1	24%	8%	-6%	13%
O=C(COC(=O)c1cc(S(=O)(=O)N2CCCCC2)ccc1N1CCOCC1)c1ccc(Cl)cc1	13µM*	12µM*	2%	7%
